From PubChem BioAssay AID624412 (The Scripps Research Institute Molecular Screening Center, 2012)
Among all 1,400 compounds or so, about 1,300 (93%) were called active. No stated cut-off is given here; in the data, active means inhibition above about 7%; inactive means the rest. The set was probably picked from earlier hits. A selection follows.

The compounds below were run on methionyl-tRNA synthetase (Trypanosoma brucei brucei) (assay: T. brucei MetRS inhibitors, confirmation, biochemical, luminescence (AID 624412)). Settings: T. brucei MetRS enzyme, luminescence (ATP depletion); at 11.9 µM; stronger effect = higher value.
For `CCN(CC)C(=O)C(=O)c1cn(CC(=O)NCc2ccc3c(c2)OCO3)c2ccccc12`, the inhibition was 79.4% (active).
In the case of `CC(=N\NC(=O)c1cc(Br)ccc1O)/C(=N/O)C(=O)Nc1ccccc1`, the inhibition is reported as 18.2% (active).
For `Oc1[nH]c2ccc(Br)cc2c1N=Nc1nn[nH]n1`, the inhibition was 14.6% (active).
For `Cc1ccc(S(=O)(=O)N(C)C)cc1NC(=O)c1ccc(-n2cncn2)c([N+](=O)[O-])c1`, the inhibition was 69.4% (active).
With `COc1ccc(-c2[nH]ncc2/C=N/NC(=O)c2cc(Br)ccc2O)c(OC)c1` the inhibition was 12.1% (active).
In the case of `O=C(Cc1ccc(S(=O)(=O)N2CCOCC2)s1)Nc1ccc(Br)c(C(F)(F)F)c1`, the inhibition is reported as 33.2% (active).
With `COC(=O)CN1C(=S)N(c2ccccc2)C(=O)C1CC(=O)Nc1ccc(Cl)cc1` (stereo not drawn) the inhibition was 27.5% (active).
For `O=S(=O)(NCc1ccc(Cl)cc1Cl)c1cccs1`, the inhibition was 33.5% (active).
For `COc1ccc(OCC(O)CNC(=O)Nc2ccc(Cl)cc2)cc1` (stereo not drawn), the inhibition was 78% (active).
In the case of `O=C(NCCN1CCOCC1)c1ccccc1N1C(=O)[C@@H]2Cc3c([nH]c4ccccc34)C(c3cccc(Cl)c3)N2C1=O` (stereo partly drawn), the inhibition is reported as 18.1% (active).
With `Cc1ccc(O)c(CNc2nc3ccccc3[nH]2)c1` the inhibition was 85.4% (active).
With `c1ccc2cc3c(NCCN4CCOCC4)ccnc3cc2c1` the inhibition was 50.4% (active).
`Cc1ccc(N2C(=O)CC(NCc3ccc4c(c3)OCO4)C2=O)cc1Cl` (stereo not drawn) was tested, and the inhibition was 98.5% (active).
`O=C(Cn1c2[n+](c3ccc(C(F)(F)F)cc31)CCCCC2)Nc1c(F)cccc1F` was tested, and the inhibition was 29.8% (active).
In the case of `Cc1c(CN2CCC(CO)(CCOc3ccccc3)CC2)[nH]c2ccc(Cl)cc12`, the inhibition is reported as 19% (active).
`O=C(CC(=O)Nc1ccc(Cl)c(Cl)c1)N/N=C/c1ccc(O)cc1` was tested, and the inhibition was 17.2% (active).
For `O=C(/C(=N\O)n1cncn1)c1ccc(Br)cc1Br`, the inhibition was 18.3% (active).
With `Cc1ccccc1OCC(=O)NNC(=O)c1ccc(-n2cncn2)c([N+](=O)[O-])c1` the inhibition was 24.7% (active).
For `O=S(=O)(c1ccc(Br)cc1)N1CCC(c2nc3ccccc3[nH]2)CC1`, the inhibition was 20.5% (active).
`CN(C(=O)CSc1nnc(Nc2ccccc2)s1)C1CCS(=O)(=O)C1` (stereo not drawn) was tested, and the inhibition was 12.5% (active).
For `CSc1nsc(NC(=O)Nc2ccccc2)n1`, the inhibition was 39.8% (active).
With `CCCCCCCC[n+]1cccc(C(=O)N2c3c(nc(N)[nH]c3=O)NC(C)C2C)c1` (stereo not drawn) the inhibition was 29.2% (active).
`Cc1ccc(S(=O)(=O)c2c[nH]c3ccc(Cl)cc3c2=O)cc1` was tested, and the inhibition was 85.2% (active).
For `O=C(Nc1ccccc1)Nc1nnc(COc2ccccc2F)s1`, the inhibition was 30.4% (active).
With `c1ccc(CN=C2Nc3ccccc3CS2)nc1` the inhibition was 22% (active).
`O=C(NNc1cc(Cl)cc(Cl)c1)c1c(F)cccc1Cl` was tested, and the inhibition was 66.4% (active).
`COC(=O)/C(=C\Nc1ccccc1)NC(=O)c1ccc(Cl)cc1Cl` was tested, and the inhibition was 78% (active).
For `OC(c1cc(Cl)cc(Cl)c1)c1ncc(-c2ccccc2C(F)(F)F)[nH]1` (stereo not drawn), the inhibition was 91.3% (active).
`CN(C(=O)CSc1nnc(-c2c[nH]c3ccccc23)o1)C1CCS(=O)(=O)C1` (stereo not drawn) was tested, and the inhibition was 21.9% (active).
`Cc1ccc(S(=O)(=O)c2c[nH]c3ccc(C)cc3c2=O)cc1` was tested, and the inhibition was 45.7% (active).
With `Cn1c(CCCOc2ccc(Cl)cc2Cl)n[nH]c1=S` the inhibition was 12.2% (active).
In the case of `NC1=NC(=O)S/C1=C\c1ccc(O)cc1`, the inhibition is reported as 40.1% (active).
`O=C1CCCN1CCCNc1ncnc2c1[nH]c1ccccc12` was tested, and the inhibition was 55.3% (active).
In the case of `O=C(O)c1ccc(NS(=O)(=O)c2ccc3c(c2)C(=O)c2cc(S(=O)(=O)Nc4ccc(C(=O)O)cc4)ccc2-3)cc1`, the inhibition is reported as 13.4% (active).
For `COc1ccccc1-n1c(SCC(=O)Nc2ccc(Cl)cc2)nc(O)c(Cc2ccccc2)c1=O`, the inhibition was 77.2% (active).
In the case of `c1ccc2cc3[nH]c(CN4CCCCC4)nc3cc2c1`, the inhibition is reported as 18.2% (active).
With `O=C(CSCC(=O)Nc1cccc([N+](=O)[O-])c1)Nc1ccccc1` the inhibition was 17% (active).
For `CCCCCn1nnnc1-c1nc2cc3ccccc3cc2[nH]c1=O`, the inhibition was 42.4% (active).
With `O=C(Cn1c(NCCO)nc2ccccc21)c1ccc(Cl)cc1Cl` the inhibition was 5.98% (active).
In the case of `OCCNc1nc2ccccc2n1-c1ncnc2sc3c(c12)CCC3`, the inhibition is reported as 29.7% (active).
`O=[N+]([O-])c1ccc(N2CCN(c3ccc(O)cc3)CC2)c(Cl)c1` was tested, and the inhibition was 10.9% (active).
With `CCCCN1C[C@H](c2ccc(Br)cc2)[C@@H](CC(=O)Nc2ccc(Br)cc2)C1=O` the inhibition was 62.2% (active).
`Fc1ccc(NC(=S)N2CCc3[nH]c4ccccc4c3C2)cc1` was tested, and the inhibition was 35.4% (active).
With `CC(C)OCCCNc1ncnc2c1[nH]c1ccc(F)cc12` the inhibition was 95.6% (active).
In the case of `Cc1ccc(-c2cnc(C(O)c3cc(Cl)cc(Cl)c3)[nH]2)cc1` (stereo not drawn), the inhibition is reported as 63.9% (active).
For `Cc1ccc(NC(=O)C(C)c2cccc(C(=O)c3ccccc3)c2)cc1` (stereo not drawn), the inhibition was 85.5% (active).
In the case of `O=C(O)CCn1c(O)c(C=C2N=c3ccccc3=N2)sc1=S`, the inhibition is reported as 42.3% (active).
With `CCCCN(C)Cc1c(C)[nH]c2ccc(Cl)cc2c1=O` the inhibition was 67.1% (active).
`Clc1ccc(-c2cc(C3CCNCC3)[nH]n2)c(Cl)c1` was tested, and the inhibition was 52.6% (active).
In the case of `O=C(Nc1ccc(Cl)cc1)N1CCc2[nH]c3ccccc3c2C1`, the inhibition is reported as 20.4% (active).
For `CCN1CCCC1CNc1ncnc2c1[nH]c1ccc(F)cc12` (stereo not drawn), the inhibition was 53.7% (active).
`O=C(NNC(=O)c1ccc(-n2cncn2)c([N+](=O)[O-])c1)c1ccccc1` was tested, and the inhibition was 50.4% (active).
For `CCO[C@@H]1OC(C(=O)NCc2nc3ccccc3[nH]2)=C[C@H](C2CCCCC2)[C@H]1CCCO`, the inhibition was 48.9% (active).
`NS(=O)(=O)c1ccc(CCNC(=O)Nc2ccc(Cl)cc2)cc1` was tested, and the inhibition was 37.4% (active).
For `Clc1ccccc1SCc1nc2ccccc2[nH]1`, the inhibition was 10.1% (active).
In the case of `CC(C)(C)c1ccc(/C=C2\SC(=O)N=C2N)cc1`, the inhibition is reported as 50.9% (active).
In the case of `Cc1cc(C)cc(NC(=O)N(C)Cc2ccccc2)c1`, the inhibition is reported as 3.08% (inactive).
For `COc1ccc(NC(=O)C(NC(C)=O)C(=O)NCc2ccccc2Cl)cc1` (stereo not drawn), the inhibition was 17.9% (active).
With `O=C(NCC(O)c1nc2ccccc2[nH]1)c1ccc(Br)cc1` (stereo not drawn) the inhibition was 31.1% (active).
For `O=C(Nc1ccc(S(=O)(=O)Nc2ncccn2)cc1)c1cncc(Br)c1`, the inhibition was 2.54% (inactive).
For `S=c1[nH]nc(CSCc2ccc(Cl)cc2Cl)n1-c1ccccc1`, the inhibition was 13.2% (active).
With `O=C(NCc1cccc(CNC(=O)Nc2cccc(O)c2)c1)Nc1cccc(O)c1` the inhibition was 17.5% (active).
For `Cc1ccc(CNC(=O)CSc2nnc3c(n2)[nH]c2ccc(F)cc23)cc1`, the inhibition was 78% (active).
For `O=C(Nc1cccc([N+](=O)[O-])c1)N1CCc2ccccc2C1`, the inhibition was 25.6% (active).
`O=C(CSc1nc2ccccc2[nH]1)N/N=C/C=C\c1ccccc1[N+](=O)[O-]` was tested, and the inhibition was 21.7% (active).
In the case of `O=C(OCc1nc2ccccc2[nH]1)C1CCCCC1`, the inhibition is reported as 27.3% (active).
For `COc1ccc(CCn2ccc(O)c(Cc3ccc(Cl)cc3Cl)c2=O)cc1OC`, the inhibition was 11.8% (active).
For `CC(=O)c1ccc(NC(=O)c2ccc(-n3cncn3)c([N+](=O)[O-])c2)cc1`, the inhibition was 72% (active).
